According to paper PMC7862700, “An all-to-all approach to the identification of sequence-specific readers for epigenetic DNA modifications on cytosine”:

How the values were obtained:
Assay in all cases: DAPPL (digital affinity profiling via proximity ligation, sequencing); 10 mM Tris-HCl pH 7.5, 50 mM NaCl, 1 mM DTT, 4% glycerol, room temperature, 30 min; GST-TFs on glutathione beads, 16-mer random dsDNA library, 0.1% formaldehyde crosslink after washing; high values mean tight binding
FEV = molecular target: T1, FEV (Homo sapiens, UniProt Q99581 1-238); settings: protein: recombinant; tags: N-terminal GST; dsDNA, one strand shown
T1 sequence: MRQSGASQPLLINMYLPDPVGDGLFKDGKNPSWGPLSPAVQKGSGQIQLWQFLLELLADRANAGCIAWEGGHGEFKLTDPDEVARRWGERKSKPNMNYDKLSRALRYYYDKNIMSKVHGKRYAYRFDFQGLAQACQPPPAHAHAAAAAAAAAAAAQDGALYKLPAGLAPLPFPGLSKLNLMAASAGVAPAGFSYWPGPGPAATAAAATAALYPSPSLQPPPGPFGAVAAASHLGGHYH
In short: (§1)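 Binding signal is given per hexamer as its read frequency for a factor divided by its frequency in the tag-only sample. GST-fused human transcription factors were expressed in yeast, captured on glutathione beads, barcoded with DNA and pooled with that sample, then incubated with 200 nmole of a 16-mer random double-stranded DNA library in Tris/NaCl/DTT/glycerol buffer for 30 min at room temperature. The pools were then washed, crosslinked, proximity-ligated, amplified by PCR and sequenced on an Illumina NextSeq500.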

ETV5 = ETV5 (Homo sapiens, UniProt P41161 1-510); settings: protein: recombinant; tags: N-terminal GST; dsDNA, one strand shown
Chain of ETV5 (P41161 whole entry): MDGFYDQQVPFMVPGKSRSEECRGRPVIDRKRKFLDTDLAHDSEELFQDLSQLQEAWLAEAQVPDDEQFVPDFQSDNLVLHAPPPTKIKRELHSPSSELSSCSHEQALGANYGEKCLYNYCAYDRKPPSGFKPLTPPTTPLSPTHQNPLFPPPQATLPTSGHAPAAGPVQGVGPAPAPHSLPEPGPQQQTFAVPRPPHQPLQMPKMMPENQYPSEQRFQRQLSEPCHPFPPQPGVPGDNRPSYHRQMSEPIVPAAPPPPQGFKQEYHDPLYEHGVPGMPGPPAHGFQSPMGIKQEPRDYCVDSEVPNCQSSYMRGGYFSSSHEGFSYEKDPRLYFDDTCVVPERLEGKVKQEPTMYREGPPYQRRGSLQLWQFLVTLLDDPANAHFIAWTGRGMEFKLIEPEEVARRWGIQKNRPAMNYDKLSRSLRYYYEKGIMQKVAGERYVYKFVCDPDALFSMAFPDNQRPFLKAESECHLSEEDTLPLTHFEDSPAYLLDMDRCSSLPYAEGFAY
In short: as §1

HSF1 = HSF1 (Homo sapiens, UniProt Q00613 1-529); settings: protein: recombinant; tags: N-terminal GST; chain copies: 3; dsDNA, one strand shown
Chain of HSF1 (Q00613 whole entry): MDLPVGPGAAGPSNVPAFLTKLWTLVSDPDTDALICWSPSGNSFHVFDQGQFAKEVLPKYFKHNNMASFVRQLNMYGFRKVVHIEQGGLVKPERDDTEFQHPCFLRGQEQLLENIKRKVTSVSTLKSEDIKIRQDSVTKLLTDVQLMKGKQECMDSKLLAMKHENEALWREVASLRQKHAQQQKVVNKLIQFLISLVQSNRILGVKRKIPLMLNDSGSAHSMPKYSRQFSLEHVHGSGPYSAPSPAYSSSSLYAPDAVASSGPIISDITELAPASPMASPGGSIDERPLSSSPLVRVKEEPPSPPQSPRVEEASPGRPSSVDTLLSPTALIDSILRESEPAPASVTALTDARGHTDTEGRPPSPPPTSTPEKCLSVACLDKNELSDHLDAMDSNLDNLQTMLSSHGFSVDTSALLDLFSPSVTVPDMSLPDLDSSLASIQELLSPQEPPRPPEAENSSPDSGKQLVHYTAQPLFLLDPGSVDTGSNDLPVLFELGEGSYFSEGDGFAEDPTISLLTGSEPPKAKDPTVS
In short: as §1

SPIC = molecular target: T2, SPIC (Homo sapiens, UniProt Q8N5J4 1-248); settings: protein: recombinant; tags: N-terminal GST; dsDNA, one strand shown
T2 sequence: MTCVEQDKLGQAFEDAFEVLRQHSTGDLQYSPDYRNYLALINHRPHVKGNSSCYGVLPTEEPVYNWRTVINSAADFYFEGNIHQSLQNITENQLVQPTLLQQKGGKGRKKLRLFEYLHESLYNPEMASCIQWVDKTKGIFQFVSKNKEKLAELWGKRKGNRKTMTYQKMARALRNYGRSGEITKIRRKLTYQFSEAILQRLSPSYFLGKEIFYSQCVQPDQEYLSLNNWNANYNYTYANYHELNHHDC
In short: as §1

ELF4 = ELF4 (Homo sapiens, UniProt Q99607 1-663); settings: protein: recombinant; tags: N-terminal GST; dsDNA, one strand shown
Chain of ELF4 (Q99607 whole entry): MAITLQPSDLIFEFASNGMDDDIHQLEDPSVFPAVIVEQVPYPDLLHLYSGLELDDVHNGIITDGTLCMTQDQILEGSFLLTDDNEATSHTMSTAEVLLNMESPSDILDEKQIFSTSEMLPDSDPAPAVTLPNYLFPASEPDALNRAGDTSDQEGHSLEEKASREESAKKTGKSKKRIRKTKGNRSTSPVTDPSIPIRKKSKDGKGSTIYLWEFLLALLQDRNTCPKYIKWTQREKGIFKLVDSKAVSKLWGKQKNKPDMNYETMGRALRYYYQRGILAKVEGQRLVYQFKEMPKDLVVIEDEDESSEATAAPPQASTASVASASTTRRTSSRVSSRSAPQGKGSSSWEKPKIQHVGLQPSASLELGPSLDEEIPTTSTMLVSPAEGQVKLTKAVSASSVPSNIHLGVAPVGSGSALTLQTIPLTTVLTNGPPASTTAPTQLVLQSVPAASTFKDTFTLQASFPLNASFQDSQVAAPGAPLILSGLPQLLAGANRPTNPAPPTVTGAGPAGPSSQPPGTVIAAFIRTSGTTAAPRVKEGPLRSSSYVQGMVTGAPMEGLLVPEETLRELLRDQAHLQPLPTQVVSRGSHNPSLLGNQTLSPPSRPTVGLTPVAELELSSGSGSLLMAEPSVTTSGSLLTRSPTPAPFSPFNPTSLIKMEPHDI
In short: as §1

ELK4 = molecular target: T3, ELK4 (Homo sapiens, UniProt P28324-2 1-405); settings: protein: recombinant; tags: N-terminal GST; dsDNA, one strand shown
T3 sequence: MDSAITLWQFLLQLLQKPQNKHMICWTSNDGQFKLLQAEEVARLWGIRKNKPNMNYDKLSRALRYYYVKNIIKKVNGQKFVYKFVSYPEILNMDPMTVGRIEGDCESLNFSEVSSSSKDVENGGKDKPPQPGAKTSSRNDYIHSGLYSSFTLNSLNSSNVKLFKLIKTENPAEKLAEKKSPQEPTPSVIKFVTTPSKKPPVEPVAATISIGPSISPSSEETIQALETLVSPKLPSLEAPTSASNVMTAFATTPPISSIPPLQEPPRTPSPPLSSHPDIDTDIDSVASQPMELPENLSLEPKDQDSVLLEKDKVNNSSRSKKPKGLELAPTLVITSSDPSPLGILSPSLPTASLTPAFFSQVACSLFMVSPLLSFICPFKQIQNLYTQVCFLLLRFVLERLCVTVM
In short: as §1

ETV2 = molecular target: T4, ETV2 (Homo sapiens, UniProt O00321 1-342); settings: protein: recombinant; tags: N-terminal GST; dsDNA, one strand shown
T4 sequence: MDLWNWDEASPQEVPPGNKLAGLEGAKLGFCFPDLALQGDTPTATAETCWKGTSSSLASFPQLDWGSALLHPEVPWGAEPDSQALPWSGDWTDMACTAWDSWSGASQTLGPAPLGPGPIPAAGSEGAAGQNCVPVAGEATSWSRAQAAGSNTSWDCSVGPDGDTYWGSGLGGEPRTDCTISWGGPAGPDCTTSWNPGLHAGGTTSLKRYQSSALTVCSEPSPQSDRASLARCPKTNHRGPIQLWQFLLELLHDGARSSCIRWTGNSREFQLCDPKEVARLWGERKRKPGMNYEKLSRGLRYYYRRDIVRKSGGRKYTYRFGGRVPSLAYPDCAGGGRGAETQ
In short: as §1

ELF3 = molecular target: T5, ELF3 (Homo sapiens, UniProt P78545 1-371); settings: protein: recombinant; tags: N-terminal GST; dsDNA, one strand shown
T5 sequence: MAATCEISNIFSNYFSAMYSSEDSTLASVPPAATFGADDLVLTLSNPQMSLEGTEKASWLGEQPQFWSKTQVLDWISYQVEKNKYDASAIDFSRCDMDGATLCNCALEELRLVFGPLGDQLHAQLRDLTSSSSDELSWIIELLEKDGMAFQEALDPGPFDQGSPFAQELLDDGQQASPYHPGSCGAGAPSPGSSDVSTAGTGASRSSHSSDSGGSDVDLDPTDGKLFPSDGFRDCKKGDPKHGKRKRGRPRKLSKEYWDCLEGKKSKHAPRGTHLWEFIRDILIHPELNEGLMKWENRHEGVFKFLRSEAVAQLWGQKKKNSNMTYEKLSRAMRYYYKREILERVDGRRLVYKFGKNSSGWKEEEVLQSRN
In short: as §1

CRX = CRX (Homo sapiens, UniProt O43186 1-299); settings: protein: recombinant; tags: N-terminal GST; dsDNA, one strand shown
Chain of CRX (O43186 whole entry): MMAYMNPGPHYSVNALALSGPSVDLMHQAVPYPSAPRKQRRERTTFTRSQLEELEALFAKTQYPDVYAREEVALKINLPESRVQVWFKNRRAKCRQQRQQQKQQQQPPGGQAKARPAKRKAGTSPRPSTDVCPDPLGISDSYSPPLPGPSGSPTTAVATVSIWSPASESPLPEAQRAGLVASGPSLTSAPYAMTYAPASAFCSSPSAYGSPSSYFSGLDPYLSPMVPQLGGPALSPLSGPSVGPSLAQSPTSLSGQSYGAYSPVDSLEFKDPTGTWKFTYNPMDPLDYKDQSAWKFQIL
In short: as §1

ETV1 = ETV1 (Homo sapiens, UniProt P50549 1-477); settings: protein: recombinant; tags: N-terminal GST; dsDNA, one strand shown
Chain of ETV1 (P50549 whole entry): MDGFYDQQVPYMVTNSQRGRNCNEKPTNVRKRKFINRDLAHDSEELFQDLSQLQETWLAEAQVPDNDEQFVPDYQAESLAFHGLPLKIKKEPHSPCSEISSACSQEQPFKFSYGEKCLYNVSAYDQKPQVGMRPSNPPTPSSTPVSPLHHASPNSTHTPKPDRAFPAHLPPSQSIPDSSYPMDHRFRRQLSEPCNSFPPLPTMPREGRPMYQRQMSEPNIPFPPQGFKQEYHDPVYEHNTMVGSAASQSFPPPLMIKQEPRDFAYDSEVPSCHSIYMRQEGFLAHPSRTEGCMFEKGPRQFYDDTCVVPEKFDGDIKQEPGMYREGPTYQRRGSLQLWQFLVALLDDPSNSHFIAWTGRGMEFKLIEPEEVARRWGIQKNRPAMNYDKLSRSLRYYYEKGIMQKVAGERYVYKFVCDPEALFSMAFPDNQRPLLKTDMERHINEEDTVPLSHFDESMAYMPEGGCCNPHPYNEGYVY
In short: as §1

ERF = molecular target: T6, ERF (Homo sapiens, UniProt P50548 1-548); settings: protein: recombinant; tags: N-terminal GST; dsDNA, one strand shown
T6 sequence: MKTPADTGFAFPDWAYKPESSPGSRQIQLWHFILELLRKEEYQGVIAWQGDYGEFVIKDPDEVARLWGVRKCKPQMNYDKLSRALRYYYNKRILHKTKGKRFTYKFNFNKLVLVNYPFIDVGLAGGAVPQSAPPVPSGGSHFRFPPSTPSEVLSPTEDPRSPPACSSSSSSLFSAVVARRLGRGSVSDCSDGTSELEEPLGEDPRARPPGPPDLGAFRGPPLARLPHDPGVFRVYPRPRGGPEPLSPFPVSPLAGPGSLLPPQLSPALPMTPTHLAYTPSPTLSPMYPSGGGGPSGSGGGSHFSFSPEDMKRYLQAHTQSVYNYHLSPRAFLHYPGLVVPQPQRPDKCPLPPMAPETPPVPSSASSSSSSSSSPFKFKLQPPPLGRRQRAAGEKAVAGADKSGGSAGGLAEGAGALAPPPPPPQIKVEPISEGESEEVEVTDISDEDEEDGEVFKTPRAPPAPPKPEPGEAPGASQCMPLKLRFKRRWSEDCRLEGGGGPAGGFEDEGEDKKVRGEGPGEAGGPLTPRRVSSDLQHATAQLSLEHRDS
In short: as §1

ETV3L = molecular target: T7, ETV3L (Homo sapiens, UniProt Q6ZN32 1-361); settings: protein: recombinant; tags: N-terminal GST; dsDNA, one strand shown
T7 sequence: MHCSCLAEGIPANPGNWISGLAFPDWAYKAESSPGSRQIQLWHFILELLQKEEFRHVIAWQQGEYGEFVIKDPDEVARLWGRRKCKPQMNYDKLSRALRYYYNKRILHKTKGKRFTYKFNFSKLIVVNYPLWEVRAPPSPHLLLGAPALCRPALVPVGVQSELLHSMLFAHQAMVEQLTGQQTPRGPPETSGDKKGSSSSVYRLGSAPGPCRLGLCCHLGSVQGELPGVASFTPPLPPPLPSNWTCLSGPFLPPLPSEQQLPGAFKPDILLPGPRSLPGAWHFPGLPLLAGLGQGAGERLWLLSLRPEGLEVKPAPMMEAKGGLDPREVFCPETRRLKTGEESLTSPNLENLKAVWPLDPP
In short: as §1

ETS2 = molecular target: T8, ETS2 (Homo sapiens, UniProt P15036 1-469); settings: protein: recombinant; tags: N-terminal GST; dsDNA, one strand shown
T8 sequence: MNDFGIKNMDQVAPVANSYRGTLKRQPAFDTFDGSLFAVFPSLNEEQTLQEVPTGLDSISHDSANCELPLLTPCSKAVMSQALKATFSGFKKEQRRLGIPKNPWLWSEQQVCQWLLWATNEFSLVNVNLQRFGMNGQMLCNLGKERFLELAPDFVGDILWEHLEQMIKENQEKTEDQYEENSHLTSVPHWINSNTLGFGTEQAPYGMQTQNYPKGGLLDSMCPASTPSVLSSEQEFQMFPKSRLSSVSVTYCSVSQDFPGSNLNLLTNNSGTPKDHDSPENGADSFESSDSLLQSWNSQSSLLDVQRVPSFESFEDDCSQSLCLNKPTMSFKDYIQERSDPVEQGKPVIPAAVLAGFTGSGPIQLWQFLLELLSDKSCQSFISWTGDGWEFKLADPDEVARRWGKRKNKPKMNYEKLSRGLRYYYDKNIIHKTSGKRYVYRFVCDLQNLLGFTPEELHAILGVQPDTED
In short: as §1

SPDEF = molecular target: T9, SPDEF (Homo sapiens, UniProt O95238 1-335); settings: protein: recombinant; tags: N-terminal GST; dsDNA, one strand shown
T9 sequence: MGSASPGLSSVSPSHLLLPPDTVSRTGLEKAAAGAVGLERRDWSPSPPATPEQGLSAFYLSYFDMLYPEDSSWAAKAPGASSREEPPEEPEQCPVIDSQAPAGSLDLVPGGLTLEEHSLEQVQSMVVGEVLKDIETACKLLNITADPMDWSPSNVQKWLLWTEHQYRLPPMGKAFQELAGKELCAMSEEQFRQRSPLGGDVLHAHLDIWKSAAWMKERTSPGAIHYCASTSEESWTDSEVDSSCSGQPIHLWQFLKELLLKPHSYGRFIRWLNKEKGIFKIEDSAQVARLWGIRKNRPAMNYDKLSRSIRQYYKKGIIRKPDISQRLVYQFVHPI
In short: as §1

ETV7 = molecular target: T10, ETV7 (Homo sapiens, UniProt Q9Y603 1-341); settings: protein: recombinant; tags: N-terminal GST; dsDNA, one strand shown
T10 sequence: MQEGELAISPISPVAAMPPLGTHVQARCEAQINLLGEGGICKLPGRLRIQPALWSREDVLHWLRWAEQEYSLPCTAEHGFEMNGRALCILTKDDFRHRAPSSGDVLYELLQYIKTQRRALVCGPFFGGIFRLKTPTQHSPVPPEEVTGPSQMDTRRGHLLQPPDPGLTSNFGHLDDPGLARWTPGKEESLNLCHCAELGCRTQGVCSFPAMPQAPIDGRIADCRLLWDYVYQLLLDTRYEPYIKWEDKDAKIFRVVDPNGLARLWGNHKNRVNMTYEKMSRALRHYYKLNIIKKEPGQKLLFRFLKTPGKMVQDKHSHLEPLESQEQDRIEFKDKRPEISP
In short: as §1

ELF5 = molecular target: T11, ELF5 (Homo sapiens, UniProt Q9UKW6-2 1-255); settings: protein: recombinant; tags: N-terminal GST; dsDNA, one strand shown
T11 sequence: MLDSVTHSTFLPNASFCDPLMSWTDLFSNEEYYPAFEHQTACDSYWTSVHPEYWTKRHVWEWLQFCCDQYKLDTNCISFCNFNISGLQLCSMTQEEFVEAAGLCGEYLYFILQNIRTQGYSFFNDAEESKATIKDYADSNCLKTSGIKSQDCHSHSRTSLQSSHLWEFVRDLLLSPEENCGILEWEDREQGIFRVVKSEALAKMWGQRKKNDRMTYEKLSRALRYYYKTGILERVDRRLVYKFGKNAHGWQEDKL
In short: as §1

ETV3 = molecular target: T12, ETV3 (Homo sapiens, UniProt P41162-2 1-143); settings: protein: recombinant; tags: N-terminal GST; dsDNA, one strand shown
T12 sequence: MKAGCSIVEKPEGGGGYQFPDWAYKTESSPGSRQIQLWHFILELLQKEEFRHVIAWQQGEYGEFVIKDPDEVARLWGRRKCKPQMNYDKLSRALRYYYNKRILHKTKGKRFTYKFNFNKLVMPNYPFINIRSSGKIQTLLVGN
In short: as §1

ETV6 = ETV6 (Homo sapiens, UniProt P41212 1-452); settings: protein: recombinant; tags: N-terminal GST; dsDNA, one strand shown
Chain of ETV6 (P41212 whole entry): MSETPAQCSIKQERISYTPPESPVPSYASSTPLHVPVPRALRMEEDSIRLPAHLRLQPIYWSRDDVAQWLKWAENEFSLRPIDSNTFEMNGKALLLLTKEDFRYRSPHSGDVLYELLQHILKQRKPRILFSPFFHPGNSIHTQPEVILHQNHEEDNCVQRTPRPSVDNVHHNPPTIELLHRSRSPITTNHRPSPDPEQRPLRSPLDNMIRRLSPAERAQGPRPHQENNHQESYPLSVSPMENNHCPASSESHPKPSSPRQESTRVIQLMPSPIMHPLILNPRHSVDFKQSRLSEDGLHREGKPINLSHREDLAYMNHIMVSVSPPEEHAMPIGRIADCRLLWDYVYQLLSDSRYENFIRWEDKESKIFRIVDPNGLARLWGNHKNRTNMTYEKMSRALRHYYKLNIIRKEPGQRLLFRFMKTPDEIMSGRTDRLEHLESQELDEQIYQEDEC
In short: as §1

Sequence: TTAATC
- binding signal (FEV): 1.19 fold enrichment (6-mer frequency, TF over GST control)
- binding signal (ETV5): 1.23 fold enrichment (6-mer frequency, TF over GST control)
- binding signal (HSF1): 3.29 fold enrichment (6-mer frequency, TF over GST control)
- binding signal (SPIC): 1.19 fold enrichment (6-mer frequency, TF over GST control)
- binding signal (ELF4): 1.26 fold enrichment (6-mer frequency, TF over GST control)
- binding signal (ELK4): 1.43 fold enrichment (6-mer frequency, TF over GST control)
- binding signal (ETV2): 1.13 fold enrichment (6-mer frequency, TF over GST control)
- binding signal (ELF3): 1.27 fold enrichment (6-mer frequency, TF over GST control)
- binding signal (CRX): 6.11 fold enrichment (6-mer frequency, TF over GST control)
- binding signal (ETV1): 1.33 fold enrichment (6-mer frequency, TF over GST control)
- binding signal (ERF): 1.19 fold enrichment (6-mer frequency, TF over GST control)
- binding signal (ETV3L): 1.21 fold enrichment (6-mer frequency, TF over GST control)
- binding signal (ETS2): 1.29 fold enrichment (6-mer frequency, TF over GST control)
- binding signal (SPDEF): 1.26 fold enrichment (6-mer frequency, TF over GST control)
- binding signal (ETV7): 1.1 fold enrichment (6-mer frequency, TF over GST control)
- binding signal (ELF5): 1.18 fold enrichment (6-mer frequency, TF over GST control)
- binding signal (ETV3): 1.24 fold enrichment (6-mer frequency, TF over GST control)
- binding signal (ETV6): 1.21 fold enrichment (6-mer frequency, TF over GST control)
